The full ranking holds about 35,000 sequences; the median of “fluorescence intensity (a.u.)” is about 10,000, and the highest 2% start at about 52,000. The sample as a whole holds a higher share of the highest values than the screen did.

The assay deals with T1, OsWOX13 (Oryza sativa, UniProt Q5QMM3 1-267).
T1 sequence: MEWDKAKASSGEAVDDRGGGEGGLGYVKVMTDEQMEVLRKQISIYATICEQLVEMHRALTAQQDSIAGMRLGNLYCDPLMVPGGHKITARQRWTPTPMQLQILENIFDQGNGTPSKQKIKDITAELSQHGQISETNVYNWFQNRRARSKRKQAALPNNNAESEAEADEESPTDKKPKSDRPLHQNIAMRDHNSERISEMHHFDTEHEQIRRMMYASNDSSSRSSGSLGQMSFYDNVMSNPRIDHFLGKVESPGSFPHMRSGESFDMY
The assay can be described thus: protein-binding microarray (RPBM); PBS, 2% BSA, 51.3 ng/ul salmon testes DNA, 50 uM zinc acetate, 200 nM TF, 25 C, 1 h; high values mean tight binding. Conditions: protein: recombinant; tags: N-terminal polyhistidine and DsRed monomer fusion (pET32a); label: CyDye5-dUTP incorporated in the synthesized complementary strand; 3' TTTTT single-stranded linker to array surface; dsDNA, one strand shown. In outline: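 Binding signal is defined as the fluorescence intensity of each feature in arbitrary units, read on an Axon 4000B scanner. Transcription factors with N-terminal polyhistidine and DsRed fusions came from E. coli BL21-CodonPlus and were purified on Ni–NTA. They were incubated at 200 nM for 1 h at 25 °C on a custom Agilent array that had been made double-stranded with Cy5-dUTP, with 50 µM zinc acetate present, and the array was washed.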
As to “GTTTTGATAAATTGATTTAAAACGCTTTATAAGAAGTGTCCGGAGTCACCTAGTGCAG”, the binding signal is 43800 fluorescence intensity (a.u.).

“CATTAATTAGATTGAGACAGTACTGAGATGATTGCCGCCCCGGAGTCACCTAGTGCAG”: the binding signal was 65200 fluorescence intensity (a.u.).

“TAAGTTAAATAACTATTAATTGTGGCCTGTGCTCAGCCTTCGGAGTCACCTAGTGCAG”: the binding signal was 9070 fluorescence intensity (a.u.).

As to “ACAATTGATAGATTTGTCTGTTGCTTTGCTTTGATTCCTCCGGAGTCACCTAGTGCAG”, the binding signal was 43800 fluorescence intensity (a.u.).

On to “TCGTAAAATTAATTGTAAATTGTAATATGATAACAAGGCCCGGAGTCACCTAGTGCAG”, for which the binding signal is 33100 fluorescence intensity (a.u.).

“CGTCTGGGGTTTGATTGGGATTGAGGCGAATTCGGGCGGTCGGAGTCACCTAGTGCAG”: the binding signal was 34000 fluorescence intensity (a.u.).

Consider “ATTTCTGATTGGTGAGATGGGTGATTCGGTAGGCCATTGGCGGAGTCACCTAGTGCAG”, for which the binding signal is 40100 fluorescence intensity (a.u.).

As for “ATTATTTGATTGTGGTTTAATTGTTGGTGCAACAGGGTTACGGAGTCACCTAGTGCAG”, the binding signal was 47900 fluorescence intensity (a.u.).

On to “GCAGCCTAGATTGACAATAGATGAATTGGAGCTAGTAGTGCGGAGTCACCTAGTGCAG”, for which the binding signal was 35400 fluorescence intensity (a.u.).

With “CGTTTTGTTAAATTAAAATAAATTAACAAGCCCAATTGCACGGAGTCACCTAGTGCAG”, the binding signal is 22300 fluorescence intensity (a.u.).

On to “CATGACATACAATTTATCAGATCCAATTTTAGGATTATTCCGGAGTCACCTAGTGCAG”, for which the binding signal was 10900 fluorescence intensity (a.u.).

In the case of “ACATTAACAAACTCTATCTTAACATTTAGATGCAAGAGCCCGGAGTCACCTAGTGCAG”, the binding signal was 3790 fluorescence intensity (a.u.).

Turning to “GAGGGAGTACTAATTATTTAATTTGATGATTATAATACTTCGGAGTCACCTAGTGCAG”, the binding signal was 17900 fluorescence intensity (a.u.).

As for “TGGAATGATGGATAAAGTCCAAGTTTGACCTGAGTCAAAGCGGAGTCACCTAGTGCAG”, the binding signal was 6270 fluorescence intensity (a.u.).

With “CTTGACAGGCACCGTGATACTTGGGTTCTTGATATAACTGCGGAGTCACCTAGTGCAG”, the binding signal was 34400 fluorescence intensity (a.u.).

On to “TAATTTAATTTAATTACCTCCCTAATCACTCTCGCTCGCTCGGAGTCACCTAGTGCAG”, for which the binding signal is 46200 fluorescence intensity (a.u.).

As for “TTTGATTTATATGCCATTGCCTTTGCTGAACAGAAAAGCTCGGAGTCACCTAGTGCAG”, the binding signal was 37600 fluorescence intensity (a.u.).

As to “GGTATTACTGACTGGATTACCATGTGTGCGTCACATCGGACGGAGTCACCTAGTGCAG”, the binding signal is 6490 fluorescence intensity (a.u.).

On to “CTATTAAATTGATTATATATGATTTGTAGTTTATAGTTGGCGGAGTCACCTAGTGCAG”, for which the binding signal is 65100 fluorescence intensity (a.u.).

For the sequence “ATGATTGATCCATGAATCCCATTATCCATCATCCTCGAGTCGGAGTCACCTAGTGCAG”, the binding signal was 63300 fluorescence intensity (a.u.).

Take “CTAATAACAAAACAAATTACAGATTTCGCCTGTAATATGCCGGAGTCACCTAGTGCAG”: the binding signal is 9460 fluorescence intensity (a.u.).

In the case of “TTTGATTTGATTCGTGTGCTCCCCGCCGCCTTCGATCCCTCGGAGTCACCTAGTGCAG”, the binding signal is 43600 fluorescence intensity (a.u.).

On to “TGCTTGTAATTTCTATAAAATTAGCAGTATTTTGATGCTACGGAGTCACCTAGTGCAG”, for which the binding signal is 9240 fluorescence intensity (a.u.).

Consider “TTATATTAATTGGCTATTAGATTAGCTATAGATAAATTGGCGGAGTCACCTAGTGCAG”, for which the binding signal is 60400 fluorescence intensity (a.u.).

In the case of “ATATTGATTAGGCTCTCGGCTCTCTATTTAACCAACTGAACGGAGTCACCTAGTGCAG”, the binding signal is 34300 fluorescence intensity (a.u.).

Take “TAAACTTAATTTTAAAATCATAATTCAGAAATGTGGTGAACGGAGTCACCTAGTGCAG”: the binding signal was 30500 fluorescence intensity (a.u.).

Regarding “ATTATATATTTAATAAAATTAATTTGGTGTTGTATATTTACGGAGTCACCTAGTGCAG”, the binding signal was 8780 fluorescence intensity (a.u.).

Regarding “GATATGATATTGACACATGATATGTAATTATATATAGAGCCGGAGTCACCTAGTGCAG”, the binding signal was 11400 fluorescence intensity (a.u.).

“CCAGTGATCAATTTAGCTCCATTTCACTAGTGCAATCTGTCGGAGTCACCTAGTGCAG”: the binding signal is 9160 fluorescence intensity (a.u.).

With “ACTGTAATTTTAATTATATTATTGTTACACTATAATTGCACGGAGTCACCTAGTGCAG”, the binding signal was 41800 fluorescence intensity (a.u.).

Turning to “TAGTTTGTGATTGATTTGTCGACATCTGGAGGCGTCATGCCGGAGTCACCTAGTGCAG”, the binding signal was 58400 fluorescence intensity (a.u.).

Take “AGTCAAATTAATCACGCAGCTGAATGCTGAATAATGTGTCCGGAGTCACCTAGTGCAG”: the binding signal is 24000 fluorescence intensity (a.u.).

On to “ATAATAAATATATTTACATTTAGACCCTCGATGTGTCATCCGGAGTCACCTAGTGCAG”, for which the binding signal is 3230 fluorescence intensity (a.u.).

As for “CCATCACATCCGTTGGCCTAATTGATTTGTGAAGCATCAACGGAGTCACCTAGTGCAG”, the binding signal was 4240 fluorescence intensity (a.u.).

Consider “CCCAGTCAATCTCCCCATCTCCTCGGCCTCGGCAATAGTACGGAGTCACCTAGTGCAG”, for which the binding signal was 7200 fluorescence intensity (a.u.).

As for “GTTATCATGATTTATATTCCCAAGGTTTGACTTAAACATTCGGAGTCACCTAGTGCAG”, the binding signal is 11400 fluorescence intensity (a.u.).

For the sequence “TAGTAATTGATTGCTGCCAAGATTACATTACTGCCCAATACGGAGTCACCTAGTGCAG”, the binding signal is 65500 fluorescence intensity (a.u.).

“ATGAATTAGATTAGATGTATATTTGAGGGAGTTAAAGTGGCGGAGTCACCTAGTGCAG”: the binding signal is 20800 fluorescence intensity (a.u.).

With “TTATTCAGATAATTTGATGATGATGAAAGCAGAAGCTTTGCGGAGTCACCTAGTGCAG”, the binding signal was 8570 fluorescence intensity (a.u.).

With “TATGATTGATATCCACGAATTGAAGAAGAAGTTGCATTGCCGGAGTCACCTAGTGCAG”, the binding signal was 55300 fluorescence intensity (a.u.).

As to “CCACCGTGATTTTCGCTCCCATCACCGCGCGAGGACTCCGCGGAGTCACCTAGTGCAG”, the binding signal is 3320 fluorescence intensity (a.u.).

On to “GGAAATTTAACTATTTGCCACTTTTAGGTTTATCAATTATCGGAGTCACCTAGTGCAG”, for which the binding signal is 4880 fluorescence intensity (a.u.).

As for “TCATTGATTGATTGGTACTACTACTGCTAGAAGAAAAGGCCGGAGTCACCTAGTGCAG”, the binding signal is 55200 fluorescence intensity (a.u.).

Regarding “TCACGATTAATTATATCATCATTTTGTATCCTTTGATTTCCGGAGTCACCTAGTGCAG”, the binding signal is 25200 fluorescence intensity (a.u.).
